Compounds with a hit are over-represented: about 12% of the library has one in this group of screens.
Gal4-VP16 FLuc – Gal4-VP16 reporter inhibition counter-screen. Drosophila S2 Gal4-VP16 UAS-luciferase, luminescence, 20 h. Potency, µM (doses to about 53.6 µM), for inactives: at the top dose activity, negative = inhibition, actives largely listed as inhibitors. 3.5% of 310,000 active;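 also: Gal4-VP16 expression switched on by copper sulfate through the metallothionein promoter; nearly all actives have a fitted effect of over 50% in size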
PLK1 PBD inh – blocks phosphopeptide binding to human PLK1 polo-box domain; Plk1 PBD binding of FITC phosphopeptide, fluorescence polarization; Potency, µM, inactives show max response, negative = inhibition, usual class: inhibitors; 2.8% of 360,000 active; AID 720504; also: series mostly up to about 57 µM; nearly all actives have a fitted effect of over 65% in size
Target sequence (P53350 whole entry, looked up, the tested form may be a part): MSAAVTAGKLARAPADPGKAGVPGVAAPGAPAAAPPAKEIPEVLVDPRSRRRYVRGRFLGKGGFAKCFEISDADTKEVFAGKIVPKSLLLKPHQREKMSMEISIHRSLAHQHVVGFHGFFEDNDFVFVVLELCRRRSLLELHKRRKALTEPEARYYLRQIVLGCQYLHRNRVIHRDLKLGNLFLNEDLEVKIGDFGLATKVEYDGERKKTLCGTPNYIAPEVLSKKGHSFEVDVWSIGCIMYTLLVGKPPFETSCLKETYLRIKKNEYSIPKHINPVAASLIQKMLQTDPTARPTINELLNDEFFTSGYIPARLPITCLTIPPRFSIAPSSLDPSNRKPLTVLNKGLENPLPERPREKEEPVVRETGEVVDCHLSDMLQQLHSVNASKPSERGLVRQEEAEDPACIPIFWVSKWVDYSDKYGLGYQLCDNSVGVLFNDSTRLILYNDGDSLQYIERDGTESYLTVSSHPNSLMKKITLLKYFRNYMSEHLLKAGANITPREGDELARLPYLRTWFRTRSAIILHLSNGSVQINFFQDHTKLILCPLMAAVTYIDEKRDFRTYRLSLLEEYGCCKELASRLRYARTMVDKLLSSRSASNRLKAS
Sfp PPTase inh – blocks B. subtilis Sfp PPTase activity; 3.5% of 310,000 active; Potency, µM, for inactives: largest response in the series, negative = inhibition, most hits filed as inhibitors; Biochemical Sfp PPTase activity, qHTS; Q9F4F7; AID 1490;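 also: the enzyme is Sfp with the accession as filed and its product quenches rhodamine fluorescence; 0% = enzyme reaction without inhibitor and -100% = no enzyme wells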
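Fluorescence-quenching assay with 15 nM Sfp, 5 uM rhodamine-CoA and 12.5 uM BHQ-2-labelled ybbR peptide in pH 7.6 Hepes/MgCl2 buffer. Enzyme was pre-incubated with compound for 15 min at room temperature. Rate was taken from the 30-min fluorescence change (525/598 nm).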
ALDH1A1 block – ALDH1A1 (human) enzyme inhibition | Purified ALDH1A1, NADH fluorescence, propionaldehyde substrate | AID 1030 | Potency, µM (titrated, usually from 75.3 µM), for inactives: at the highest dose activity, negative = inhibition, most hits filed as inhibitors | P00352 | 7.3% of 220,000 active; active = well fitted inhibition curve with a large enough effect, not every such curve was filed as active; inconclusive = small, poorly fitted or top-dose-only effect, or another doubt; inactive = no such curve, though single readings can be large or run the other way;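 also: plate controls were no enzyme wells and a reference inhibitor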
RORg inh – blocks mouse ROR gamma transcriptional activity. 5.4% of 310,000 active. Drosophila S2 Gal4-RORgamma UAS-luciferase reporter, 20 h. AID 2551. Potency, µM (highest dose often 53.6 µM), without a hit: at the top dose activity change, negative = inhibition, usual class: inhibitors. P51450; also: nearly all actives have a fitted effect of over 60% in size
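Drosophila Schneider cells stably carrying a metallothionein-driven Gal4 DBD–ROR gamma fusion and a UAS-Photinus luciferase reporter were exposed to compound for 1 hr, then induced with copper sulfate (700 uM final) for 20 hr at ambient temperature before luminescence reading.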
An asterisk follows results filed as active; ? = inconclusive; / = no result shown; [ ] = dose if it differs, or a comment. Unless noted, calls follow the shape of the dose curve; as a rule, active = well fitted curve in the direction sought with a large enough effect; inconclusive = small, poorly fitted or top-dose-only effect, or another doubt; inactive = no such curve, though single readings can be large; an effect the other way counts as inactive or inconclusive. Unless noted, % is scaled to controls: 0 for no effect and ±100 for the full control effect; potency is read from the fitted curve at half-maximal effect.

SMILES	Gal4-VP16 FLuc	PLK1 PBD inh	Sfp PPTase inh	ALDH1A1 block	RORg inh
C/C(=N\NC(=O)c1cccc2ccccc12)c1ccccn1	/	-4.6%	7.2%	/	/
CSc1ncccc1C(=O)Nc1nc2ccc(Oc3ccccc3)cc2s1	?	-4.5%	2.9%	256.2%	10µM*
O=c1[nH]c(N/N=C/c2ccc(O)cc2)nc2ccccc12	-11.9%	3.3%	-4.2%	?	?
CSc1cccc(NC(=O)CN2C(=O)c3ccccc3S2(=O)=O)c1	12.6µM*	-2.6%	14.4%	?	-27.3%
C/C(=N/NC(=O)c1ccc(Br)o1)c1cccc(NC(=O)c2ccc(C)o2)c1	19.2%	7.52µM*	8.3%	8.4%	27.1%
FC(F)(F)Oc1ccccc1C(c1nnnn1Cc1ccccc1)N1CCN(C/C=C/c2ccccc2)CC1 (stereo unspecified)	/	-12.7%	/	/	/
COC(=O)/C=C\CCc1coc(/C=C\CNC(=O)OC)n1	4.6%[10 µM]	/	2.3%	3.2%[13.5 µM]	-2.3%[10 µM]
CCOc1cc(S(=O)(=O)NCc2cccs2)ccc1Cl	1.6%	26.7µM*	16.0%	2.1%	?
CNc1cc(C(F)(F)F)nc(-c2ccccn2)n1	12.6µM*	0.4%	-1.5%	7.0%	0.708µM*
CN(C)c1ncc2nc(-c3cn(C)c4ccccc34)c(=O)n(C[C@H]3CCCO3)c2n1	-0.8%	/	17.4%	-3.4%	-7.3%
S=C(NCCc1ccccc1)N/N=C/c1ccccc1Cl	?	-16.3%	-1.4%	-3.3%	11.2µM*
Cc1cc(C)n2nc(SCC(=O)NC3CCCCC3)nc2n1	-3.6%	?	39.8µM*	/	4.5%
COc1ccc2nc(NC(=O)c3ccccc3F)sc2c1	?	-1.5%	4.5%	/	?
O=C(N/C=C/c1ccco1)NCc1ccccc1	-2.2%	?	-28.2%	22.4µM*	-25.4%
COc1ccc(N2CCN(C(=O)C(=O)c3cc(OC)c4ccccc4c3)CC2)cc1	/	-1.7%	/	/	/
CCCCn1c(SCC(=O)NCc2ccco2)nc2ccc(N3CCOCC3)cc2c1=O	17.8µM*	-15.2%	44.7µM*	?	6.31µM*
N#Cc1cccc(-c2cc(NCc3ccccc3)ncn2)c1	-7.7%	/	24.4%	?	42.3%
CCOC(=O)C1=C(NC(=S)NC(=O)c2ccccc2)c2ccccc2CC1(C)CC (stereo unspecified)	7.08µM*	-17.0%	8.5%	12.6µM*	6.31µM*
OCCN1CCN(c2ncnc3c2c(-c2ccccc2)cn3-c2ccc(Br)cc2)CC1	?	-0.2%	22.4µM*	-3.4%	?
Cc1cc(C)cc(Cn2cc(CN3CC(N4CCN(CCO)CC4)CS3(=O)=O)nn2)c1 (stereo unspecified)	/	-10.2%	/	/	/
COc1ccc(OC)c(NC(=O)c2cccc(NC(=O)c3ccco3)c2)c1	/	0.8%	/	/	/
CSCCC(C(=O)Nc1c(C)cccc1C)N1CCN(c2ccc(F)cc2)CC1 (stereo unspecified)	/	8.9%	/	/	/
CC(=NNC(=O)c1ccncc1)c1cccc(Br)c1	/	1.2%	/	/	/
COc1ccc(O[C@H]2C=C[C@@H](c3ccccc3)O[C@H]2COC(=O)CC/C(C)=N\O[C@@H](C)c2cc(-c3c(C)cc(C)cc3C)no2)cc1	2.8%[10 µM]	/	-3.2%	9.3%[13.5 µM]	13.7%[10 µM]
CCOC(=O)CCN1C(=O)[C@H]2[C@H]3[C@H](O)[C@H](O)C/C(=N/OC[C@@H](O)COCc4ccco4)[C@H]3CC[C@@H]2C1=O	3.9%[10 µM]	/	-4.5%	7.6%[13.5 µM]	3.5%[10 µM]
SMILES	Gal4-VP16 FLuc	PLK1 PBD inh	Sfp PPTase inh	ALDH1A1 block	RORg inh
Cc1[nH]c2ccccc2c1C(=O)COC(=O)c1ccc([N+](=O)[O-])s1	3.2%	-7.9%	12.9%	11.2µM*	-7.6%
Cc1cccc(-n2nnnc2SCC(=O)NC2CCCC2)c1	/	-7.1%	/	/	/
O=C(Nc1nc(-c2ccc(Cl)cc2Cl)cs1)c1ccc(OCC2CCCO2)cc1 (stereo unspecified)	17.8µM*	-12.4%	4.5%	?	-36.8%
COc1cccc(/C=N/n2c(COc3ccccc3)n[nH]c2=S)c1OC	?	?	-21.0%	/	20µM*
COCCn1c(N)c(N(Cc2ccccc2)C(=O)C(C)Oc2ccc(Br)cc2)c(=O)[nH]c1=O (stereo unspecified)	/	-2.3%	/	/	/
C/C(=C\c1ccc(C(=O)O)cc1)c1ccc2c(c1)C(C)(C)CCC2(C)C	?	26.7µM*	39.8%	-5.3%	?
COc1ccc(CCNC(=O)c2ccc(F)c(S(=O)(=O)N3CCCCC3)c2)cc1	/	-4.0%	/	/	/

Screens deposited in PubChem BioAssay by National Center for Advancing Translational Sciences (NCATS).
